Out of some 1,200 compounds screened, about 400 (33%) were called active. A selection follows. Results with a measured potency or affinity are listed apart. A number with no mark means an inactive call. No rule for the calls is given here.
Test: mammalian cell cytotoxicity, dose response, cytotoxicity control (AID 434958);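 also: cells exposed to compound for 72 hours before readout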
Settings: cytotoxicity counter-screen; series mostly up to 40 µM; viability: at the top concentration

First: COc1ccc(NC(=O)COC(=O)Cc2ccc(-c3ccccc3)cc2)c(OC)c1
Second: COc1ccc(NC(=O)c2cc(C)nc3ccccc23)c(OC)c1
The “viability” value of the first is lower: 94.5% for the first, 96.7% for the second.

Going from COc1ccccc1NC(=O)COc1ccc(CO)cc1Cl to COc1ccc(OC)c(NC(=O)c2ccccc2SC)c1, the “viability” value rises from 93.6% to 102%.

Compared with COc1cccc(C(=O)C2CCCN(Cc3ccccn3)C2)c1 (configuration not stated), COc1cccc(NC(=O)C2CC2)c1 is higher in “viability” value: 97.5% for the first, 102% for the second.

Compared with COc1ccc(OC)c2nc(-c3ccc4c(c3)OCO4)ccc12, COc1ccc(-c2cc3cc(OC)c(OC)cc3c(C)n2)cc1 is lower in “viability” value: 84.1% for the first, 81.3% for the second.

Going from CC(=O)c1c(OC(=O)c2cccc(Cl)c2)c2ccccc2n1C to CCOC(=O)C(=CNc1ccc2c(c1)c1ccccc1n2CC)C(=O)OCC, the “viability” value falls from 102% to 92.9%.

Going from CCOC(=O)c1ccc(N2CN(C3CCCCC3)CNC2=S)cc1 to CCOC(=O)C1CCN(c2ccc(C(N)=O)cc2[N+](=O)[O-])CC1, the “viability” value rises from 95.3% to 96.3%.

Compared with N=C1C(c2nc3ccccc3[nH]2)=C(O)CN1c1ccc(F)cc1, Fc1ccc(-c2csc(NC(=S)Nc3ccccc3)n2)cc1 is higher in “viability” value: 92.2% for the first, 92.4% for the second.

Going from Cn1c2ccccc2c(=O)c2cc(C#CC3(O)CCCCC3)ccc21 to O=C1C(Cl)=C(N2CCCCC2)C(=O)N1c1ccccc1, the “viability” value rises from 85.6% to 98.2%.

Compared with O=C(O)C1CC(=O)N(c2ccc(OCc3ccccc3Cl)cc2)C1 (configuration not stated), CC(C)Oc1ccc(N2CC(C(=O)Nc3ccccc3F)CC2=O)cc1 (configuration not stated) is lower in “viability” value: 103% for the first, 94.2% for the second.

Compared with CSc1ccccc1C(=O)Nc1cccc([N+](=O)[O-])c1C, Cc1cc(C)nc(SCC(=O)Nc2ccccc2[N+](=O)[O-])n1 is higher in “viability” value: 96.2% for the first, 104% for the second.

Going from Cc1nn(-c2ccccc2)c(N2CCCC2)c1/C=C1\N=C(c2ccc(F)cc2)OC1=O to COc1ccc(C2c3c(C)nn(-c4ccccc4)c3NC(=O)N2c2ccccc2)cc1 (configuration not stated), the “viability” value falls from 99.7% to 94%.

Compared with Cc1sc2nc(C(C)(C)C)oc(=O)c2c1C, Cc1cc(C)c(C)c(S(=O)(=O)N2C(=S)NC(=O)C2CC(C)C)c1C (configuration not stated) is lower in “viability” value: 104% for the first, 90.3% for the second.

Compared with CC/C(=N\NC(=O)c1ccc(-c2ccccc2)cc1)C12CC3CC(CC(C3)C1)C2, CCOC(=O)CNC(=O)/C(=C\c1ccc(F)cc1)NC(=O)c1ccccc1 is lower in “viability” value: 89.7% for the first, 89.3% for the second.

Compared with CN(C)S(=O)(=O)c1ccc(C(=O)OCC2CC2(Cl)Cl)cc1 (configuration not stated), COC(=O)c1ccc(/C=N\NC(=O)c2ccc(C)cc2Cl)cc1 is higher in “viability” value: 101% for the first, 103% for the second.

First: CCCCOc1ccc(C(=O)Oc2cccnc2)cc1
Second: CCCCOc1ccccc1NC(=O)c1ccco1
The “viability” value of the first is lower: 83.7% for the first, 87.3% for the second.

Compared with N/C(=N\c1nc2ccccc2o1)NC(=O)c1ccccc1Br, C/C(=N\OCC(=O)Nc1nc2ccccc2s1)c1ccccc1 is lower in “viability” value: 101% for the first, 82.3% for the second.

First: CCOC(=O)N1CCN(C(=O)CSc2nnc(COc3ccccc3)o2)CC1
Second: CCCc1cc(C(=O)OCC(=O)N2CCN(c3ccc(OC)cc3)CC2)sc1C
The “viability” value of the first is higher: 98.8% for the first, 92% for the second.

First: CCNC(=S)N/N=C1\C(=O)c2cccc3cccc1c23
Second: COc1cc(OC)c(C(=O)Nc2cccc3ccccc23)cc1OC
The “viability” value of the first is lower: 92.7% for the first, 100% for the second.

First: O=C(CSc1ncnc2c1cnn2-c1ccccc1)Nc1ccc2c(c1)OCO2
Second: c1ccc(Nc2ncnc3c2oc2ccccc23)cc1
The “viability” value of the first is higher: 105% for the first, 91.8% for the second.

Compared with O=C(CCC(=O)Nc1ccccc1)NNC(=O)c1ccco1, Cc1ccc(S(=O)(=O)NCCCCCC(=O)Nc2ccccn2)cc1 is higher in “viability” value: 97.8% for the first, 103% for the second.

First: Cc1ccccc1OCC(=O)Nc1ccccc1N1CCOCC1
Second: COc1ccccc1C(=O)Nc1ccc2c3c(cccc13)CC2
The “viability” value of the first is lower: 87.5% for the first, 92.7% for the second.

First: Cc1ccc(C)c(NC(=O)c2cc(-c3cccnc3)nc3ccccc23)c1
Second: COc1cc(C(=O)NNC(=O)c2cc(-c3ccccc3)n[nH]2)cc(OC)c1C
The “viability” value of the first is higher: 90.4% for the first, 88.9% for the second.

First: C=CCNC(=S)NC(=O)c1csc([N+](=O)[O-])c1
Second: CCN(CC(=O)Nc1ccc2c(c1)OCCO2)C(=O)c1ccc([N+](=O)[O-])s1
The “viability” value of the first is lower: 94.3% for the first, 98% for the second.

Going from CC1CCN(CCOc2ccc(OCc3ccccc3)cc2)CC1 to COc1ccc(NCC(=O)N/N=C/C(C)c2ccccc2)cc1 (configuration not stated), the “viability” value rises from 86.6% to 104%.

Going from Cn1c(O)c(/C=C2/C=CC=N2)c(=O)[nH]c1=O to CN(C)C1=C(Cl)C(=O)N(c2ccc(Cl)c(Cl)c2)C1=O, the “viability” value falls from 103% to 96.3%.

First: CC(=O)c1ccc(OC(=O)N(c2ccccc2)c2ccccc2)cc1
Second: COc1ccc(/C(O)=C/C(=O)C(=O)NNC(=O)C(O)(c2ccccc2)c2ccccc2)cc1
The “viability” value of the first is lower: 95.2% for the first, 111% for the second.

Compared with O=c1c2c3n(c(=S)nc2[nH]n1-c1ccccc1)CCCCC3, O=C(CCSc1ccccc1)Nc1nc2c(s1)CCCC2 is higher in “viability” value: 96.8% for the first, 110% for the second.

Compared with COc1ccc(N2C(=O)NC(=O)/C(=C\c3ccc([N+](=O)[O-])s3)C2=O)cc1, CCc1cc(C(=O)O)c(NC(=O)/C=C/c2ccc(OC)cc2)s1 is higher in “viability” value: 93.5% for the first, 95.8% for the second.

Compared with Cc1cc(/C=N/NC(=O)CC#N)c(C)n1-c1ccc([N+](=O)[O-])cc1, COc1ccc(Cl)cc1NC(=O)C/C(C)=N/NC(=O)CC#N is higher in “viability” value: 90.9% for the first, 94.8% for the second.

First: CCOC(=O)C1CSC(CC(=O)Nc2ccc(Cl)c(Cl)c2)C(=O)N1 (configuration not stated)
Second: CCCCC(=O)NC(=S)Nc1ccc(NC(=O)C(C)C)c(OC)c1
The “viability” value of the first is higher: 102% for the first, 97.8% for the second.

First: O=C1C(Cl)=C(N2CCCCCC2)C(=O)N1c1ccc(Br)cc1
Second: O=C(/C=C/c1cc(Br)ccc1F)OCC(=O)N1CCCC1
The “viability” value of the first is lower: 96.8% for the first, 109% for the second.

Compared with CCOCC(=O)Nc1cc(C(F)(F)F)ccc1Oc1cccc(Br)c1, CC(/C=N/NC(=O)c1cc(C(C)(C)C)[nH]n1)=C\c1ccccc1 is higher in “viability” value: 84.7% for the first, 88.1% for the second.

Compared with CCCCNC(=O)c1onc(CSc2ccc(OC)cc2)c1C(=O)O, Cc1cc(C)cc(SCc2noc(C(=O)NC(C)C)c2C(=O)O)c1 is lower in “viability” value: 96.6% for the first, 93.7% for the second.

Compared with COC(=O)c1c(NC(=O)C2c3ccccc3Oc3ccccc32)sc(C)c1C, CCOC(=O)c1cc(-c2ccccc2)sc1NC(=O)C(C)N1C(=O)NC(C)(c2ccc(Cl)cc2)C1=O (configuration not stated) is lower in “viability” value: 83.2% for the first, 82.2% for the second.

Going from C/C(CC(=O)NCc1ccco1)=N\NC(=O)CC#N to Cc1ccc(S(=O)(=O)N[C@H](C(=O)OCn2nnc3ccccc3c2=O)C(C)C)cc1, the “viability” value falls from 87% to 84.8%.

First: Cc1ccc(C)c(CSc2nnc(C)c(=O)n2N)c1
Second: CSc1nnc(-c2ccc(NC(N)=S)cc2)o1
The “viability” value of the first is lower: 92.7% for the first, 98.6% for the second.

Source: PubChem BioAssay AID434958 (Southern Research Specialized Biocontainment Screening …, 2010)
